The structures appear in SMILES notation. Results filed as inconclusive are left out. A number with no mark means an inactive call. Activity calls are given as the source filed them. The call rests on the fitted dose curve; in most records, active means well fitted activation curve with a large enough effect in the repeat runs; inconclusive means weak or mixed curves; inactive means no such curve, though single readings can be large or run the other way.
On the % scale 0 is the no-effect control and ±100 the full control effect; potency means the concentration at half of the fitted maximal effect.

Sequence of Nuclear receptor subfamily 1 group I member 2 (Homo sapiens) (O75469 whole entry, looked up): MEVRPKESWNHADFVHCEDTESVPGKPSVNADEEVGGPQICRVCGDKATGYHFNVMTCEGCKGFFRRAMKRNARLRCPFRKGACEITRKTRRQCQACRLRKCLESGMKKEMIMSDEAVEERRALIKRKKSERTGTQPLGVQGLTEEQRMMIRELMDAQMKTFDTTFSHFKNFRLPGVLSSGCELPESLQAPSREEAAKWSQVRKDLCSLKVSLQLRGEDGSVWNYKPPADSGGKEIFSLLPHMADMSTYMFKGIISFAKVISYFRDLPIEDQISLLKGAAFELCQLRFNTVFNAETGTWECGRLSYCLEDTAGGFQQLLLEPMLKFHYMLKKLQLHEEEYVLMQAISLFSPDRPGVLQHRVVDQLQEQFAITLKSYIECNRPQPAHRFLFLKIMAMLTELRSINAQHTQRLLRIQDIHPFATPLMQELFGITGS

The test concerns the target Nuclear receptor subfamily 1 group I member 2 (Homo sapiens) (UniProt O75469). Description: Human pregnane X receptor (PXR) small molecule agonists, qHTS assay (AID 1346982). Further: nearly all actives have a fitted effect of over 35% in size. As to conditions: PXR-Luc HepG2, CYP3A4 luciferase reporter, 24 h; series mostly up to 92.4 µM; activation: at the top concentration. In short, it runs like this: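 Agonist mode qHTS: PXR-Luc HepG2 cells plated 5 hr before DMSO-dissolved compounds were pinned in, cultured 24 hr at 37 C, 5% CO2; ONE-Glo luminescence readout.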
Background: In qHTS, concentration-response curves come from the screen itself.
Turning to `OC[C@@H](O)[C@H](O)[C@@H](O)[C@@H](O)CO`, the “activation” value is -1.81%.

For the compound `CCCCCCCC/C=C\CCCCCCCC(=O)OC[C@@H](O)[C@H]1OC[C@H](O)[C@H]1O`, the “activation” value is 12.4%.

Consider `O=C(O)CCNC(=O)c1ccccc1`, for which the “activation” value was -6.13% [at 42.5 µM].

On to `CC(C)CCC(=O)CCC(C)C`, for which the “activation” value is 3.29%.

`CC(C)C(=O)c1ccccc1`: the “activation” value is 1.41%.

For the compound `OCCCCCCCl`, the “activation” value was 5.14%.

`CCCCCC(=O)OCC`: the “activation” value is 4.95%.

For `CCCCCCCCOC(C)=O`, the “activation” value is 8.15%.

With `C=CCOC(=O)c1ccc(C(=O)OCC=C)c(C(=O)OCC=C)c1`, the “activation” value is 4.81%.

As to `CC(C)COC(=O)/C=C/c1ccccc1`, the “activation” value is 2.05%.

In the case of `CCN(CCO)c1cccc(C)c1`, the “activation” value was 19.9%.

For the compound `C[N+](C)(C)CC(O)CCl` (stereo unspecified), the “activation” value is -2.37%.

In the case of `CCCCCCCCCCCCC`, the “activation” value is 4.96%.

`Nc1ccc(S(=O)(=O)Nc2ccccn2)cc1`: the “activation” value was -3.75% [at 42.5 µM].

As for `CCCCCCCCCCC`, the “activation” value was 13.7%.

For `CC1CCC(C(C)(C)S)C(=O)C1` (stereo unspecified), the Potency was 61.1 µM (active).

Consider `CCCCOC(=O)[C@@H](C)Oc1ccc(Oc2ccc(C(F)(F)F)cn2)cc1`, for which the “activation” value was 5.22%.

Consider `CCC(O)C(C)(C)C` (stereo unspecified), for which the “activation” value is -1.05%.

Consider `O=C(Oc1ccccc1C(=O)O)c1ccccc1O`, for which the “activation” value is -2.32% [at 42.5 µM].

On to `CCOC(=O)CC#N`, for which the “activation” value is 12.4%.

For the compound `O=C1CC[C@H](C(=O)N2CCCCC2)N1`, the “activation” value was -1.7% [at 42.5 µM].

With `CC(=O)c1ccc2c(c1)CCCC2`, the “activation” value is 3.1%.

As for `O=CN1CCOCC1`, the “activation” value was 6.35%.

Regarding `CN[C@@H]1[C@H](O)[C@H](NC)[C@H]2O[C@@]3(O)C(=O)C[C@@H](C)O[C@H]3O[C@@H]2[C@H]1O`, the “activation” value was -5.59% [at 42.5 µM].

With `C[C@H](CCC(=O)O)[C@H]1CC[C@H]2[C@@H]3[C@H](O)C[C@@H]4C[C@H](O)CC[C@]4(C)[C@H]3C[C@H](O)[C@]12C`, the “activation” value was 4.26% [at 42.5 µM].

Turning to `CCc1nccnc1C`, the “activation” value is 8.8%.
